Only a selection was taken, and hits are over-represented in it overall.
mHTT-CaM PPI inh – mHTT-calmodulin interaction abrogation | P42858 | AlphaScreen His-mHTT/GST-CaM binding, luminescence | inhibition, % at 15 µM | 190,000 compounds, 3.6% hits
Pf apPOL block – Pf-apPOL DNA polymerase inhibition | Recombinant Pf-apPOL, molecular beacon fluorescence, 1.5 h | inhibition, % at 10 µM | 210,000 compounds, 0.25% hits
Each line names hits and unclear results; the compound was inactive in the other large screens; ! = not active in a repeat. Cut-off read from the data, not from the text of the source: active = inhibition above about 50%; inactive = the rest.

Cc1nc(C)c(-c2nnc(NC(=O)CCOc3ccccc3)o2)s1	mHTT-CaM PPI inh 63.6
O=C1OC(c2ccccc2)=N/C1=C/c1ccc(-c2ccc(Cl)c(C(=O)O)c2)o1	none
O=C(Nc1nccs1)C1CC(=O)N(CCc2c[nH]c3ccc(Cl)cc23)C1 (centres undefined)	mHTT-CaM PPI inh 63.2
COc1ccc(C(=O)Oc2cc(C)[nH]c(=O)c2[N+](=O)[O-])cc1OC	mHTT-CaM PPI inh 86
Cc1[nH]c2ccccc2c1C(=O)CN1CCCC1	mHTT-CaM PPI inh 59
Cc1nc(-c2cnccn2)nc2c1CCC(=O)N2Cc1ccccn1	mHTT-CaM PPI inh 98.9
CCc1cc(-c2[nH]ncc2Oc2ccc(Cl)cc2)c(O)cc1O	mHTT-CaM PPI inh 100.3
Cc1nnc(C)c2c(C)n(-c3ccc4ncccc4c3)c(C)c12	none
COc1cccc(CNC(=O)CN2N=C(c3ccc(Cl)cc3)CCC2=O)c1	none
CCCCNC(=O)CCc1nc2ccccc2n(Cc2c(F)cccc2Cl)c1=O	none
Cc1cc(C(=O)NCc2cccnc2)ccc1[N+](=O)[O-]	none
CCc1ccc(-n2[nH]c3c(cnc4ccc(C(=O)NC(C)C)cc43)c2=O)cc1	none
Cc1cc(C)nc(NS(=O)(=O)c2ccc(NC(=O)C3COc4ccccc4O3)cc2)n1 (centres undefined)	none
O=[N+]([O-])c1ccc(Sc2nc3ccccc3o2)c([N+](=O)[O-])c1	none
CC1=NN(c2ccc(Cl)cc2)C(=O)C1	mHTT-CaM PPI inh 68
COc1ccc(C(=O)COc2ccc3c(c2)OC(=CC2=Cc4ccccc4OC2)C3=O)cc1OC	mHTT-CaM PPI inh 58
Cc1cccc(Nc2nc(-c3c(C)nc4ncccn34)cs2)c1	mHTT-CaM PPI inh 77
O=c1cc(CSc2ncnc3c2sc2ccccc23)nc2ccccn12	none
COc1cc(C(c2cc3c(cc2O)OCO3)N2CCOCC2)cc(OC)c1OC (centres undefined)	none (no result: Pf apPOL block)
O=C1OC(c2ccccc2)=C/C1=C1/c2ccccc2-c2ncccc21	mHTT-CaM PPI inh 67
c1ccc2c(c1)nnn2CCSCCn1nnc2ccccc21	none
COCCn1cc2c3c(cccc31)CN(C(=O)COC)CC2	none
O=C(c1ccccc1Br)N1CCC(Cn2ccnc2)CC1	none
O=C1OC(/C=C/c2ccc(Cl)cc2)=NC/1=C\c1ccccc1	none
O=[N+]([O-])c1ccccc1-c1ccc(CN2CCN(c3ccccc3F)CC2)o1	none
COc1ccc(-c2[nH]n(-c3nc4ccccc4s3)c(=O)c2C=NCc2ccccn2)cc1	mHTT-CaM PPI inh 84.0
O=C(COc1ccc(Cl)cc1)N1CCCCC1CCN1CCCCCC1 (centres undefined)	none
CC1=CC(=NS(=O)(=O)c2cccc([N+](=O)[O-])c2)C=CC1=O	mHTT-CaM PPI inh 84
O=C(O)CCSc1ccc([N+](=O)[O-])cc1	none
CC(C)CNC(=O)C1CCN(c2ncccc2-c2nc(-c3cccc(Cl)c3)no2)CC1	none
Cc1cc(C)c2ccc(NN)nc2c1O	mHTT-CaM PPI inh 85
Cc1ccc(NC(=O)C2CCCN(S(=O)(=O)c3cccs3)C2)cn1 (centres undefined)	none
CC(C)(Oc1ccc(Cl)cc1)c1nc(-c2ccncc2)no1	none
O=C(CN1C(=O)/C(=C/c2ccccc2F)Sc2ccccc21)N1CCN(C2CCCCC2)CC1	mHTT-CaM PPI inh 75.0
Cc1cccc(N(C)C(=O)CN(C)S(=O)(=O)c2ccc3[nH]c4c(c3c2)CCCC4)c1	mHTT-CaM PPI inh 62
CCOc1ccc(S(=O)(=O)Nc2cnc3ccccc3c2)cc1	none
CN(CCCNC(=O)C1CCN(c2ccc(N3CCCCC3)nn2)CC1)c1ccccc1	mHTT-CaM PPI inh 54.4
CC(=O)Nc1ccc(S(=O)(=O)NCCCNc2ccc([N+](=O)[O-])cc2Cl)cc1	none
O=C(Nc1ncccc1-c1nc2ccccc2o1)c1ccc(Cl)c(Cl)c1	none
O=[N+]([O-])c1ccccc1CN1CCC(O)CC1	none
CCCC(=O)Nc1c(-c2ccc(F)cc2)nc2cc(C)ccn12	none
CC(C)(C)c1ccc(OCC(O)CN2CCCC2)c(C(C)(C)C)c1 (centres undefined)	none
CC1=C(C(=O)Nc2ccc(C)cc2C)C(c2ccc(Br)cc2)n2ncnc2N1 (centres undefined)	none
Cc1nc2ncccn2c1-c1csc(N)n1	none (no result: Pf apPOL block)
COc1cccc(CN=Cc2[nH]c3ccc(Br)c(Cl)c3c2O)c1OC	none
COC(=O)CNC(=O)N1CCOc2ccc(C)cc21	none
CN(CC(=O)N1CCCc2c1c(=O)oc1ccc(OCc3ccccc3)cc21)C1CCCCC1	none
COc1ccc(CNC(=O)C2(C)Cc3ccccc3C(=O)N2Cc2ccccc2)cc1 (centres undefined)	none
O=S(=O)(Nc1cccc(F)c1)c1ccc(-c2ccccc2)cc1	mHTT-CaM PPI inh 79
COc1cc(CN2CCCCCC2)cc([N+](=O)[O-])c1O	none

Screening data from PubChem.
